The values below come from PubChem BioAssay (NCATS).

For assay [1], the system named is PC26. Nature of the assay: qHTS profiling for inhibitors of Plasmodium falciparum proliferation (AID 504749). The conditions noted are these: P. falciparum in erythrocytes, SYBR Green DNA, 72 h; series mostly up to 28.7 µM. In a few lines:
(§1)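 Fluorescence of SYBR Green-bound parasite DNA, read at 485/535 nm, served as the growth measure. Infected erythrocytes were cultured with compound 72 h; artemisinin (0.29 uM) and DMSO wells defined the normalization range.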

For assay [2], the system named is PC49. Described as above. The conditions noted are these: P. falciparum in erythrocytes, SYBR Green DNA, 72 h; series mostly up to 28.7 µM. The essentials:
as §1

Assay [3] has as its system SC27B. Described as above. To be noted: P. falciparum in erythrocytes, SYBR Green DNA, 72 h; series mostly up to 28.7 µM. The essentials: as §1
The test system of assay [4] is TAB109. Described as above. To be noted: P. falciparum in erythrocytes, SYBR Green DNA, 72 h; series mostly up to 28.7 µM. In a few lines: as §1
The test system of assay [5] is TAB113. The description is as above. The conditions noted are these: P. falciparum in erythrocytes, SYBR Green DNA, 72 h; series mostly up to 28.7 µM. The essentials:
as §1

Assay [6] has as its system TAB165. The assay is described as above. To be noted: P. falciparum in erythrocytes, SYBR Green DNA, 72 h; series mostly up to 28.7 µM. In a few lines: as §1
Assay [7] concerns W2. Described as above. The conditions noted are these: P. falciparum in erythrocytes, SYBR Green DNA, 72 h; series mostly up to 28.7 µM. In a few lines:
as §1

Assay [8] relates to CRL-7250. The assay can be described thus: Cytotoxic Profiling of Annotated Libraries Using Quantitative High-Throughput Screening (AID 1296008). For max response: % is set by controls: 0 for no effect and ±100 for the full control effect. To be noted: Five cell lines viability, CellTiter-Glo ATP luminescence, 48-72 h; max response: stronger effect = lower value. The essentials:
(§2)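 Compounds were pin-transferred onto cells and incubated 48 or 72 hr at 37 degree Celsius, 95% humidity. CellTiter-Glo was added, plates sat 10 min at room temperature, then ATP-coupled luminescence was imaged as the viability read-out.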

Assay [9] has as its system KB-3-1. Described as above. To be noted: Five cell lines viability, CellTiter-Glo ATP luminescence, 48-72 h; max response: stronger effect = lower value. In a few lines:
as §2

Assay [10] concerns MCC-13. Nature of the assay: qHTS assay to identify novel small-molecules to repurpose for Merkel cell carcinoma treatment (AID 1296009). To be noted: MCC and control cell lines, CellTiter-Glo viability, 72 h. In a few lines: (§3)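 Luminescence from CellTiter-Glo, read 10 min after addition at room temperature, reported viability following a 72 hr, 37 degree celsius treatment with NPC or MIPE compounds in titration; values normalized to plate controls.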
For orientation: Quantitative high-throughput screening tests each substance at several concentrations.

Assay [11] concerns MCC-26. The assay is described as above. To be noted: MCC and control cell lines, CellTiter-Glo viability, 72 h. In a few lines:
as §3
(In general: Cellular ATP, detected with luciferase, serves as a proxy for viable cell number.)

In assay [12] the test system is MKL-1. The assay is described as above. To be noted: MCC and control cell lines, CellTiter-Glo viability, 72 h. The essentials:
as §3

The test system of assay [13] is MKL-2. Described as above. To be noted: MCC and control cell lines, CellTiter-Glo viability, 72 h. The essentials: as §3
Assay [14] relates to HEK293. Nature of the assay: Cytotoxic Profiling of Annotated Libraries Using Quantitative High-Throughput Screening (AID 1296008). For max response: % is set by controls: 0 for no effect and ±100 for the full control effect. To be noted: Five cell lines viability, CellTiter-Glo ATP luminescence, 48-72 h; max response: stronger effect = lower value. In a few lines: as §2
The subject of assay [15] is HaCat. The description is as above. To be noted: Five cell lines viability, CellTiter-Glo ATP luminescence, 48-72 h; max response: stronger effect = lower value. The essentials:
as §2

Assay [16] has as its system NIH3T3. Described as above. To be noted: Five cell lines viability, CellTiter-Glo ATP luminescence, 48-72 h; max response: stronger effect = lower value. In a few lines: as §2
Assay [17] deals with NIH3T3. The assay can be described thus: qHTS assay to identify novel small-molecules to repurpose for Merkel cell carcinoma treatment (AID 1296009). The conditions noted are these: MCC and control cell lines, CellTiter-Glo viability, 72 h; at 44.8 µM (top of the series) unless noted. The essentials:
as §3

Assay [18] concerns HEK293T. The description is as above. The conditions noted are these: MCC and control cell lines, CellTiter-Glo viability, 72 h; at 44.8 µM (top of the series) unless noted. The essentials: as §3

Records with an inconclusive call do not appear. Values without a mark were called inactive. Activity calls are given as the source filed them. Calls come from the whole dose curve; as a rule, active = well fitted inhibition curve with a large enough effect; inconclusive = small, poorly fitted or top-dose-only effect; inactive = flat fitted curve, though single readings scatter.
Note: nearly all actives have a fitted effect of over 60% in size.
Potency is the fitted concentration of half-maximal effect.

For `C[CH2][Hg][S]c1ccccc1C(=O)O`, the Potency in assay [1] is 3.79 µM (active); in assay [2], 2.24 µM (active); in assay [3] it was 3.98 µM (active); in [4], 2.51 µM (active); in [5] it was 3.16 µM (active); in [6], 2.24 µM (active). Besides, the Potency in [7] was 2.13 µM (active); in assay [8] it was 16.8 µM (active); in [9], 7.31 µM (active); in [10], 15 µM (active); in assay [11], 15 µM (active); in assay [12], 2.99 µM (active). Also, the Potency in assay [13] was 0.944 µM (active).

As to `CC(=O)OC12C(O)C(C)C3(O)C4C=C(C)C(=O)C4CC(CO)=CC3C1C2(C)C` (stereo not drawn), the max response was 1.13% in [8], -4.3% in [14] and -13.8% in assay [15]. In addition, the call in assay [9] and in assay [16] was inactive. In addition, in assay [17], the outcome is “inactive [at 17.4 µM]”.

For `CC(=O)OC1CC(O)C(C)(C)C2CC(OC(C)=O)C3(C)C(CCC4(C)C(c5ccoc5)C(=O)C5OC543)C12C` (stereo not drawn), the max response was -0.447% in [8], -14.4% in assay [14], -11.6% in assay [15] and 4.61% in assay [9]. Besides, the compound was called inactive in [16]. Also, the outcome in [17] is “inactive [at 17.4 µM]”.

Turning to `CC(=O)[C@H]1CC[C@H]2[C@@H]3CC[C@@H]4C[C@H](O)CC[C@]4(C)[C@H]3CC[C@]12C`, the max response in assay [9] is 4.77%.

In the case of `CC(=O)O[C@H]1C[C@@H](OC(C)=O)C(C)(C)C2C[C@@H](O)[C@]3(C)C(CC[C@@]4(C)[C@H](C5=CC(=O)OC5O)C[C@H]5O[C@]543)[C@]21C` (stereo partly drawn), the max response in assay [8] was 2.14%; in assay [15], -10.3%; in [9], 6.85%. Moreover, the result in assay [14] and in assay [16] was inactive. For the same compound, the outcome in assay [18] and in assay [17] was “inactive [at 17.4 µM]” in each case.

Regarding `COC(=O)N1CCN(C(=O)Cc2ccc(Cl)c(Cl)c2)[C@@H](CN2CCCC2)C1`, the max response in assay [8] is -2.38%; in assay [14], -9.31%; in [15] it was -8.83%; in [9] it was -3.66%. Besides, the outcome in [16] and in [17] was inactive.

Turning to `CC(C)(O)[C@H]1O[C@H]2CC[C@@]3(C)[C@@](O)(CC[C@H]4Cc5c([nH]c6ccccc56)[C@@]43C)C2=CC1=O`, the max response in assay [8] was -14.1%; in [14] it was 2.88%; in [15], 0.588%; in assay [9] it was 9.13%. In addition, the compound was classed as inactive in [16]. In addition, the outcome in assay [17] is “inactive [at 17.4 µM]”.

For `Cc1cn(C[C@H](N)C(=O)O)c(=O)n(Cc2cc(-c3ccccc3)sc2C(=O)O)c1=O`, the max response in assay [8] is -1.8%; in [14] it was -3.99%; in assay [15], -2.49%. The result in assay [9], in [16] and in [17] was inactive.

Regarding `CN(C)[C@H](Cc1ccccc1)c1ccccc1`, the max response in assay [9] is 1.61%.

Regarding `COC1CC(O[C@H]2CC[C@]3(C=O)C4CC[C@]5(C)[C@@H](C6=CC(=O)OC6)CC[C@]5(O)[C@@H]4CC[C@]3(O)C2)OC(C)C1O[C@@H]1O[C@H](CO)[C@@H](O)[C@H](O)[C@H]1O` (stereo partly drawn), the Potency in [8] is 0.0968 µM (active); in assay [14] it was 0.153 µM (active); in assay [15], 1.53 µM (active); in assay [9], 0.273 µM (active). For the same compound, the call in [16] was inactive. Moreover, the outcome in assay [17] was “inactive [at 17.4 µM]”.
